Screening results from PubChem.
D2 PAM-1: positively modulates the human D2 dopamine receptor allosterically; P14416; HEK293 T-REx D2, calcium flux, EC20 dopamine potentiation; potentiation, % at 10 µM; hit rate 0.34% among 340,000; AID 485347;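 active = potentiation over 3 SD above the plate norm, cut at about 30% in these data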; note: 0% is about no effect
Target sequence (P14416 whole entry, looked up): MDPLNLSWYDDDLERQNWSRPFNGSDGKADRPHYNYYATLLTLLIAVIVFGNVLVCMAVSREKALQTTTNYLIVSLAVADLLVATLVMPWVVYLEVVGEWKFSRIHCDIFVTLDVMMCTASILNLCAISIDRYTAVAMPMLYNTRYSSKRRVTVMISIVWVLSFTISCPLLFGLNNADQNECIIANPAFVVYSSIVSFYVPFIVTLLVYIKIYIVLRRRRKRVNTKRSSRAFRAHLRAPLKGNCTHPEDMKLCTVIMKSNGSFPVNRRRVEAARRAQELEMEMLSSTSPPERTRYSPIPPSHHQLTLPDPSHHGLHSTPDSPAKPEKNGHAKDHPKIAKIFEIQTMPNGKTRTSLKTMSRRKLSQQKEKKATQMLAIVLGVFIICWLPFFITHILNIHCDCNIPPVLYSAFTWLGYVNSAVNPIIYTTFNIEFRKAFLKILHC
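Using a no-wash calcium dye in inducible, force-coupled HEK293 Trex cells expressing D2, we tracked fluorescence each second for 180 s after compound, then for 180 s after EC20 dopamine to detect augmented signalling.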
D2 antag: antagonizes the human D2 dopamine receptor; P14416; HEK293 TREx D2 cells, calcium flux, dopamine EC80; inhibition, % at 10 µM; hit rate 2% among 340,000; AID 485344; in the data active = inhibition above about 30%; inactive = below that, where a call was filed; note: 0% is about no effect
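Tetracycline-induced HEK293 TREx cells expressing D2 receptor forced-coupled to calcium signalling, loaded with no-wash calcium dye. Compounds added and calcium flux read 180 s, then dopamine added at EC80 and read a further 180 s.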
D2 PAM-2: potentiates the human D2 dopamine receptor allosterically; P14416; DiscoveRx D2 beta-arrestin cells, luminescence, 90 min; 100% = 57 uM dopamine signal; potentiation, % (concentration not given with the values); hit rate 0.23% among 360,000; in the data active = potentiation above about 50%; inconclusive = mostly about 30% to 49%
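D2 cells co-treated with compound plus 50 nM dopamine (EC20) for 90 min at 37 deg C to detect potentiation. Beta-arrestin recruitment was read as enzyme-fragment luminescence after 1 h at ambient temperature. Full response was set by 57 uM dopamine.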
D2 ag-1: activates the human D2 dopamine receptor; HEK293 T-REx D2 cells, calcium flux agonist mode; AID 485358; activation, % at 2 µM; hit rate 0.53% among 340,000;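 active = activation over 3 SD above normal in the single-dose calcium agonist read, cut at about 30% in these data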; note: 0% is about no effect
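Agonism scored from kinetic calcium signal (1 read/sec, 180 s) following compound pin transfer, after a 10 s baseline. Cells: HEK293 Trex line expressing inducible D2 receptor coupled to calcium, dye-loaded after overnight culture at 30 C.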
D2 ag-2: activates the human D2 dopamine receptor. DiscoveRx PathHunter D2 beta-arrestin, luminescence, 90 min; 100% = 57 uM dopamine signal. activation, % (test concentration not listed). hit rate 0.084% among 360,000; in the data active = activation above about 40%; inconclusive = between about 15% and that limit
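Agonist mode: compounds alone added to overnight-plated D2 PathHunter cells for 90 min at 37 C, with 57 uM final dopamine (EC100) defining full response. Beta-arrestin recruitment detected by chemiluminescent reagent, read after 1 h at ambient temperature.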
* hit, by the source's call; u = inconclusive; x = not tested or not shown. Sampled rows, rich in hits. Any-hit rate of the full collection: about 2.4%.

SMILES	D2 PAM-1	D2 antag	D2 PAM-2	D2 ag-1	D2 ag-2
Cc1cc(C)cc(NC(=O)C(=O)NCC(c2ccc3c(c2)OCO3)N2CCOCC2)c1 (stereo not drawn)	1	x	x	-2	x
O=C(COC(=O)/C=C/c1ccco1)NCc1ccc(Cl)cc1Cl	x	x	0	x	8
Cc1oc(-c2cccc(Cl)c2)nc1CN1CCC(C(=O)NCCCN2CCN(c3cccc(Cl)c3)CC2)CC1	-22	x	x	x	x
CCCC(CCC)c1nc2ccncc2[nH]1	36*	-5	-1	0	3
Cn1c(=O)n(Cc2ccccc2)c(=O)c2c1nc1n2CCCN1Cc1ccccc1	20	1	6	0	-3
C[C@@H]1CN([C@H](C)CO)C(=O)c2cc(Br)cnc2O[C@H]1CN(C)C(=O)Nc1ccccc1F	x	x	3	x	-7
COc1cc(OC)c(OC)cc1CN1CCN(c2ccccc2OC)CC1	-15	70*	-21	0	1
CCCCCCN(C(=O)CCCCCN1C(=O)NC(c2ccc(-c3ccccc3)cc2)C(C(=O)OCc2ccccc2)=C1C)C(C(=O)NCCCC)C1CCCCC1 (stereo not drawn)	3	23	x	0	x
CC(OCCN1CCCC1)(c1ccc(F)cc1)c1ccc(F)cc1	-24	73*	-11	1	-11
O=C(c1cc(F)ccc1F)C1CCCN(C(=O)CCc2cnccn2)C1 (stereo not drawn)	-4	38*	-6	-2	2
CC(C)(C)C(=O)Nc1ccc2nc(SCCOc3ccccc3Cl)sc2c1	x	x	x	-2	x
COc1ccc(OC)c(N2C(=O)CC(Cc3cc(C)cc(C)c3)C2=O)c1 (stereo not drawn)	30*	10	10	0	-1
Cc1c(Cl)cccc1NC(=O)c1ccc2c(c1)CCCN2S(C)(=O)=O	0	x	x	0	x
Cc1nc(-n2nc(C)c(CCC(C)C)c2C)sc1C(=O)Nc1ccc(Br)cc1	7	x	x	x	x
CCc1cccc(NC(=O)CN(c2ccc(C)cc2)S(=O)(=O)c2cccs2)c1	-3	x	x	1	x
O=C(Cn1nnc(-c2ccc(F)cc2)n1)NC(=O)NC1CCCCC1	x	x	-6	x	0
CSc1cccc(NC(=O)CCCNC(=O)c2ccc(Cl)cc2)c1	-23	45*	-14	-1	-2
CCN(CC)CCn1c2c(c(SCC(=O)Nc3ccc4c(c3)OCCO4)nc1=O)CCCC2	-2	3	-22	0	-3
COc1ccccc1C(=O)NC1CCCc2ccccc21 (stereo not drawn)	2	8	-5	2	2
Nc1c(N(CCC2=CCCCC2)C(=O)COc2ccc(F)cc2)c(=O)[nH]c(=O)n1Cc1ccccc1	-9	-13	-3	1	0
Cc1cc(Cl)ccc1OCC(O)CN1C(C)CCCC1C (stereo not drawn)	0	31*	x	0	x
NC(=O)C1CCN(S(=O)(=O)c2cc3c4c(c2)CCN4C(=O)CC3)CC1	3	30*	4	0	-6
O=C(COC(=O)c1ccc([N+](=O)[O-])o1)NC1CCS(=O)(=O)C1 (stereo not drawn)	8	33*	u	0	6
CCNC(=O)c1ccccc1SCC(=O)Nc1ccc(F)cc1	35*	23	-7	0	-3
Cc1ccccc1CC(=O)NC1CCN(Cc2ccccc2)CC1	-37	56*	-24	0	-1
SMILES	D2 PAM-1	D2 antag	D2 PAM-2	D2 ag-1	D2 ag-2
COc1ccc2ccccc2c1/C=N\NC(=O)c1ccc(C)s1	-20	40*	-37	0	-3
CCN(c1cc(C)cc(C)c1)S(=O)(=O)c1nnc(NC(=O)c2cccc(F)c2)s1	-11	x	x	1	x
CCc1noc(C)c1C(=O)NNC(=O)c1ccccc1	-8	-11	0	0	-3
CCOC(=O)CCCc1c[nH]c2ccccc12	-12	6	2	0	-2
Cc1ccccc1C(=O)NC(CC(C)C)C(=O)N1CCN(c2ccccc2)CC1 (stereo not drawn)	31*	-3	-9	0	0
O=C(Cc1ccccc1)NC1CC(=O)N(c2ccccc2)C1 (stereo not drawn)	-10	x	x	0	x
Cc1c(C)n(CCc2ccccc2)c2ncnc(NCCCN(C)C)c12	16	-9	-19	0	-4
CN(CCC#N)C(=O)COC(=O)c1ccc(Cl)cc1O	-6	47*	0	1	-2
